This is a sample that favours compounds with a hit; in the whole collection about 19% have one here.
TDP1 block = blocks human tyrosyl-DNA phosphodiesterase 1; Q9NUW8; hit rate 0.28% among 350,000; AID 485290; Potency, µM (top dose mostly 130 µM), inactives show at the highest dose activity change, negative = inhibition, usual class: inhibitors; recombinant TDP1, AlphaScreen DNA substrate cleavage; also: potency is read from the fitted curve at half-maximal effect; % is scaled to controls: 0 for no effect and ±100 for the full control effect; nearly all actives have a fitted effect of over 40% in size
Target sequence (Q9NUW8 whole entry, looked up): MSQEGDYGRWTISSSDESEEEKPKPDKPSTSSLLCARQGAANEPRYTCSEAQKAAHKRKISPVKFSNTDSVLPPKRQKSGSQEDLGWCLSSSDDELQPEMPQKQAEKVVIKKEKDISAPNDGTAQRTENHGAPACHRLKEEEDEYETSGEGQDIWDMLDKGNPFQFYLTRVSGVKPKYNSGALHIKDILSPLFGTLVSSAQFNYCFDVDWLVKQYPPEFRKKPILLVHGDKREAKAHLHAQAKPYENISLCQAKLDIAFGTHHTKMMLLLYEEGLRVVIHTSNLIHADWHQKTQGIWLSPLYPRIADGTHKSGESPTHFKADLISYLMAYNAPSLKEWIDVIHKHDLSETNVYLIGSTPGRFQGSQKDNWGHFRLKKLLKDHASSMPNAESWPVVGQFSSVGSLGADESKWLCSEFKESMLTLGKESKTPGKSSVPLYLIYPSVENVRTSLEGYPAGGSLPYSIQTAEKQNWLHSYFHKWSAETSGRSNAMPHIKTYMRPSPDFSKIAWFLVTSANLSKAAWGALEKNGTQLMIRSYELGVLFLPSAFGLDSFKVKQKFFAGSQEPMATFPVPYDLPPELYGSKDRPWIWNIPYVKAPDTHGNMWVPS
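Signal: AlphaScreen proximity between streptavidin donor and anti-FITC acceptor beads on intact substrate. Reaction: Tdp1 1 nM, substrate 15 nM final, 5 min RT after 15 min compound preincubation.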
HepG2 viability = HepG2 cytotoxicity, counter-screen for TGF-b inhibitors; AID 588856; Potency, µM (doses to about 46.1 µM), without a hit: at the highest dose activity change, negative = cytotoxicity, usual class: cytotoxic; HepG2 CAGA-GFP viability, ATP luminescence, 18 h; hit rate 0.76% among 410,000; also: potency is read from the fitted curve at half-maximal effect
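HepG2 CAGA-GFP cells (1000/well, DMEM with 1% FBS) received compound, then TGF-beta at 500 pg/mL final, and were incubated 18 hours at 37 degrees C. Viability was read by CellTiter-Glo luminescence. Media-only wells were set as complete cell-killing and DMSO as no toxicity.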
IL-1B inflam inh = inflammasome signaling inhibition, IL-1 beta readout | AID 743279 | activity change, % at 57.5 µM | THP-1 LPS/ATP IL-1B secretion, AlphaLISA, 16 h; hits give low values | hit rate 4.7% among 360,000; in the data active = activity change below about -50%; inconclusive = mostly about -30% to -49%; also: % is scaled to controls: 0 for no effect and ±100 for the full control effect
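THP-1 cells pretreated 1 hr with compounds (up to 57.5 uM final), then stimulated with LPS (250 ng/mL final) plus ATP (1.25 mM final); secreted IL-1B measured by AlphaLISA after 16 hr, decreased signal indicating inhibition.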
DT40 TDP1 no CPT = qHTS for Inhibitors of human tyrosyl-DNA phosphodiesterase 1 (TDP1): qHTS in cells in absence of CPT; hit rate 15% among 420,000; DT40 Tdp1-/- hTDP1 cells, no CPT, ATP luminescence, 48 h; Potency, µM (titrated, usually from 46.2 µM), for the others: at the top dose activity change, negative = growth inhibition, usual class: inhibitors; AID 686978, 2013; also: potency is read from the fitted curve at half-maximal effect; % is scaled to controls: 0 for no effect and ±100 for the full control effect; nearly all actives have a fitted effect of over 55% in size
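Compound effects on proliferation are scored in DT40 Tdp1-/-;hTDP1 cells in the absence of CPT. ATP levels (CellTiter-Glo luminescence) are recorded after a ≥48 hr, 37 °C incubation.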
TDP1 cell CPT = DT40-hTDP1 cell growth loss with CPT; chicken DT40 Tdp1-/-;hTDP1 cells + 20 nM CPT, ATP luminescence, 48 h; Potency, µM (titrated, usually from 46.2 µM), for inactives: at the top dose activity change, negative = growth inhibition, usual class: inhibitors; hit rate 12% among 420,000; also: potency is read from the fitted curve at half-maximal effect; % is scaled to controls: 0 for no effect and ±100 for the full control effect; nearly all actives have a fitted effect of over 55% in size
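Cell growth measured by CellTiter-Glo luminescence after a minimum 48 h, 37 C compound exposure with 20 nM CPT in Tdp1-knockout DT40 cells stably expressing hTDP1, seeded 400/well; qHTS titration format.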
TGFb SMAD3 inh = inhibitors of TGF-b signaling; Potency, µM (titrated, usually from 46.1 µM), for inactives: top-dose activity, negative = inhibition, usual class: inhibitors; HepG2 CAGA-GFP TGF-b/SMAD3 reporter, GFP fluorescence, 18 h; TGF-beta stimulated, 500 pg/mL final; hit rate 1.2% among 410,000; AID 588855; also: potency is read from the fitted curve at half-maximal effect; % is scaled to controls: 0 for no effect and ±100 for the full control effect; nearly all actives have a fitted effect of over 65% in size
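Cell-based qHTS in HEPG2 carrying a CAGA-GFP Smad reporter; compounds added before 500 pg/mL final TGF-beta, 18 h incubation at 37 degrees C, GFP fluorescence quantified per cell by imaging cytometry.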
* = called active by the depositor; ? = inconclusive; . = no result given. Unless noted, calls follow the shape of the dose curve; as a rule, active = well fitted curve in the direction sought with a large enough effect; inconclusive = small, poorly fitted or top-dose-only effect, or another doubt; inactive = no such curve, though single readings can be large; an effect the other way counts as inactive or inconclusive.

SMILES | TDP1 block | HepG2 viability | IL-1B inflam inh | DT40 TDP1 no CPT | TDP1 cell CPT | TGFb SMAD3 inh
CN1CCN(CCNC(=O)c2cnn(-c3ccc(F)cc3)c2C2CCN(C(=O)OC(C)(C)C)CC2)CC1 | -3% | -13% | . | ? | ? | -24%
Cc1cc(C)cc(N(CC(=O)NC2CCC(C)CC2)S(=O)(=O)c2c(C)noc2C)c1 (centres undefined) | -1% | 14% | -7 | ? | 21µM* | -13%
COc1ccc(N(CC(=O)Nc2cc(C)ccc2OC)S(=O)(=O)c2c(C)noc2C)cc1 | 4% | 5% | 43 | ? | 23µM* | ?
NC(=O)CC(NC(=O)c1ccccc1)c1ccc(N2CCN(c3ccccn3)CC2)c([N+](=O)[O-])c1 (centres undefined) | . | 0% | 2 | 21µM* | 21µM* | ?
CCc1nc2ccc(C(=O)NCCc3c[nH]c4ccccc34)cn2c1N(C=O)CCC(C)C | . | -23% | ? | 16µM* | 21µM* | 7%
CCN1C(=NCc2cccc(Cl)c2)N[C@@H](c2cccc(C(F)(F)F)c2)C(C(=O)OC)=C1C | . | -79% | . | ? | 11µM* | 14µM*
COc1ccc2cc(C(C)C(=O)N3CCC(C(N)=O)CC3)ccc2c1 (centres undefined) | 7% | 1% | -12 | -17% | -11% | 14%
COCCn1c(C)cc(/C=C2/SC(=O)N(C(C)C(=O)OC)C2=O)c1C (centres undefined) | 7% | -30% | -2 | 26µM* | ? | -18%
CCc1ccc(/C=C2/SC(=S)N(CCC(=O)NCCCN3CCOCC3)C2=O)cc1 | 11% | -31% | -30 | -21% | -30% | -22%
C=CCC[C@@H](Cc1ccc(F)cc1)C(=O)OC[C@@H]1CCCN1C(=O)[C@@H](CC=C)CC(=O)N(CCO)Cc1ccccc1 | 2% | 13µM* | -73* | 18µM* | 16µM* | ?
Cc1cccc(OCCNc2ccc(C(F)(F)F)cc2[N+](=O)[O-])c1 | 3% | 13% | -13 | -11% | 4% | -3%
COc1ccc(CC(=O)Nc2ccc(C(=O)Nc3ccccc3C(=O)O)cc2)cc1OC | 0% | 8% | 20 | -21% | -12% | 5%
CC(C)(C)c1ccc(C(=O)N2CCC2(C)C(=O)Nc2cccc3ncccc23)cc1 (centres undefined) | . | -7% | 20 | 21µM* | 23µM* | 0%
O=C(c1cccc(Cl)c1)N1CCC2CC1c1cc(N3CCOCC3)ccc12 (centres undefined) | . | -21% | 12 | ? | ? | -7%
Cc1cccc(NC(=O)c2cccc(S(=O)(=O)N3CCc4ccccc4C3)c2)n1 | 0% | -1% | -13 | ? | ? | ?
Cc1cccc(NC(=O)Nc2cccs2)c1C | 3% | -4% | . | ? | 26µM* | .
CCCCN(C=O)c1c(CC)nc2c(OCC(=O)C(C)(C)C)cccn12 | . | 2% | 26 | -25% | ? | 22%
Cc1c(C(=O)N2CCC(Cc3ccccc3)CC2)sc2ncnc(NCc3ccccn3)c12 | . | . | . | -29% | ? | .
CC(C)C[C@H]1CN([C@@H](Cc2ccc(O)cc2)CN2CCC[C@@H]2CN2C(=S)NC[C@@H]2Cc2ccccc2)C(=S)N1CCc1ccccc1 | . | -5% | -27 | 6.5µM* | 6.5µM* | ?
COc1cccc(-c2cc(=O)c3cc(NC(=O)c4ccccc4)ccc3[nH]2)c1 | 7% | -7% | 170 | 4.1µM* | 4.6µM* | ?
COc1cc(=O)n2c(c1C(=O)N(C)Cc1nonc1C)CCN(C(=O)c1cccc(C)c1C)CC2 | . | . | . | -7% | 5% | .
CC(=O)c1ccc(N2CCN(c3ccnc4cc(Cl)ccc34)CC2)cc1 | 10% | -4% | -4 | 3.7µM* | ? | 0%
COc1ccc(C2C=C(c3ccc(C)cc3)Nc3c(C(=O)Nc4ccccc4)cnn32)cc1 (centres undefined) | -14% | -12% | . | ? | ? | ?
COc1cc2oc(=O)cc(-c3cccc(-c4ccc(C(C)=O)cc4)c3)c2c(OC)c1OC | 3% | . | . | . | . | .

Source: PubChem (National Center for Advancing Translational Sciences (NCATS))
